From PubChem BioAssay (EPA / NIEHS)
Active and inactive are the calls of the source. How the source made its calls: active means hit-call score of the fitted dose curve at least 0.9, where 1 is the maximum; inactive means score below 0.9.

Test: CCTE_Shafer_MEA_acute_burst_percentage_std: CCTE's Neural Acute Assay for Standard Deviation of Burst Percentage, Shafer Lab (AID 2284018);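 further: fitted in the negative direction so actives lower burst percentage SD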
Method in brief: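 Value is percent change from baseline in the across-electrode SD of spikes-in-bursts percentage, wells with >/= 10 active electrodes. Acute 40-min exposure to 0.03-40 uM on DIV 13 or 15 rat cortical cultures, recorded at 37 C after 40-min baseline.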
For `CC(C)C(=O)OCCc1ccccc1`, the outcome was “inactive”.
In the case of `Nc1cccc(N)n1`, the AC50 is reported as 3 nM (active).
In the case of `Nc1nc(N)nc(-c2ccccc2)n1`, the outcome is reported as “inactive”.
In the case of `CCCCCCCCCCCC(=O)N(C)CC(=O)O`, the AC50 is reported as 57.6 nM (active).
In the case of `c1ccc(Nc2cccc3ccccc23)cc1`, the outcome is reported as “inactive”.

Test: CCTE_Shafer_MEA_acute_per_network_burst_spike_number_mean: CCTE's Neural Acute Assay for Average Number of Spikes in a Network Burst, Shafer Lab (AID 2284019);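 on AC50: curve fitted for loss of signal so actives reduce spikes per network burst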
Method in brief: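 Percent change from baseline in mean spikes per network burst, spikes detected at 8x rms noise. Each compound at 0.03-40 uM in at least three wells of rat cortical cultures, recorded 40 min before and 40 min during exposure.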
With `CC(C)C(=O)OCCc1ccccc1` the outcome was “inactive”.
For `Nc1cccc(N)n1`, the AC50 was 45.6 nM (active).
In the case of `Nc1nc(N)nc(-c2ccccc2)n1`, the outcome is reported as “inactive”.
With `CCCCCCCCCCCC(=O)N(C)CC(=O)O` the AC50 was 613 nM (active).
In the case of `c1ccc(Nc2cccc3ccccc23)cc1`, the outcome is reported as “inactive”.

Test: CCTE_Shafer_MEA_acute_per_network_burst_spike_number_std: CCTE's Neural Acute Assay for Standard Deviation of Number of Spikes in a Network Burst, Shafer Lab (AID 2284020);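 further: fitted for decrease in spike-number SD versus DMSO so actives lower it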
Method in brief: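 Endpoint: percent change from 40 min baseline in standard deviation of spikes per network burst, after 40 min compound exposure (0.03-40 uM, 37 C). Cortical rat neurons on MEA at DIV 13 or 15; spikes detected at 8x rms noise, 300-5000 Hz band-pass.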
In the case of `CC(C)C(=O)OCCc1ccccc1`, the outcome is reported as “inactive”.
For `Nc1cccc(N)n1`, the AC50 was 11.7 nM (active).
For `Nc1nc(N)nc(-c2ccccc2)n1`, the outcome was “inactive”.
For `CCCCCCCCCCCC(=O)N(C)CC(=O)O`, the AC50 was 14600 nM (active).
With `c1ccc(Nc2cccc3ccccc23)cc1` the AC50 was 1860 nM (active).
